Screens (PubChem BioAssay)
Lassa entry inh = blocks Lassa virus binding to or entry into cells; hit rate 1.2% among 300,000; Potency, µM (doses to about 37.9 µM), for inactives: top-dose activity change, negative = inhibition, hits mostly inhibitors; Lassa virus pseudotype entry inhibition, cell reporter; calls by dose curve; tested in HEK293 cells; also: potency is read from the fitted curve at half-maximal effect; % is scaled to controls: 0 for no effect and ±100 for the full control effect; nearly all actives have a fitted effect of over 50% in size
Pf growth 96h = P. falciparum growth inhibition at 96 hours; P. falciparum luciferase reporter growth, 96 h; Potency, µM (titrated, usually from 28.7 µM), for inactives: top-dose activity change, negative = inhibition, hits mostly inhibitors; hit rate 6.9% among 320,000; also: potency is read from the fitted curve at half-maximal effect; % is scaled to controls: 0 for no effect and ±100 for the full control effect
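P. falciparum expressing integrated firefly luciferase, in erythrocytes at 2% hematocrit, 0.05% parasitemia, incubated with compounds 96 h at 37 C, 5% CO2. Growth inhibition read as loss of luminescence; two-generation exposure targets delayed-death apicoplast inhibitors.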
Shiga inhibitor = Shiga toxin inhibition; inhibition, % at 38.7 µM; hit rate 9.2% among 290,000; Vero cells, Shiga toxin protein synthesis inhibition reporter; in the data active = inhibition mostly above about 28%, no sharp cut-off; inactive = mostly below about 43%; also: 0% is about no effect
Marburg entry inh = inhibitors of Marburg virus binding or cell entry. Marburg virus pseudotyped entry inhibition, cell reporter. hit rate 1.8% among 300,000. Potency, µM (top dose mostly 37.8 µM), without a hit: top-dose activity change, negative = inhibition, most hits filed as inhibitors; calls by dose curve; tested in HEK293 cells; also: potency is read from the fitted curve at half-maximal effect; % is scaled to controls: 0 for no effect and ±100 for the full control effect
Cycloheximide cs = counter-screen hit for Shiga toxin inhibitors, cycloheximide; max response, %; cell reporter, cycloheximide protein synthesis inhibition counterscreen; hit rate 12% among 300,000; AID 2314; in the data active = max response mostly above about 13%, no sharp cut-off; inactive = mostly below about 14%; also: read at 38.3 µM for the half of the compounds with a filed dose; 0% is about no effect
Pf growth 48h = P. falciparum growth inhibition at 48 hours (one generation) | AID 504832 | P. falciparum luciferase growth in erythrocytes, 48 h | hit rate 5.9% among 310,000 | Potency, µM (series often up to 28.7 µM), without a hit: top-dose activity change, negative = inhibition, usual class: inhibitors; also: potency is read from the fitted curve at half-maximal effect; % is scaled to controls: 0 for no effect and ±100 for the full control effect
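Growth was read as firefly luciferase luminescence after a 48 h, 37 C, 5% CO2 exposure of compounds to reporter-bearing P. falciparum cultures (0.1% parasitemia, 2% hematocrit final) in Albumax-supplemented RPMI 1640.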
* = called active by the depositor; [ ] = another dose, or the depositor's remark. Hits are enriched below; roughly 19% of the tested compounds scored in any of these assays. Unless noted, calls follow the shape of the dose curve; as a rule, active = well fitted inhibition curve with a large enough effect; inconclusive = small, poorly fitted or top-dose-only effect, or another doubt; inactive = no such curve, though single readings can be large or run the other way.

For CCC(c1nnnn1CCOC)N(Cc1cc2cc(C)c(C)cc2[nH]c1=O)CC1CCCO1 (configuration not stated) the results were Lassa entry inh inconclusive, Pf growth 96h 14.7µM*, Shiga inhibitor -23.4, Marburg entry inh inconclusive and Cycloheximide cs -3.9.
Screening CC(=O)c1cc(C)ccc1OC(=O)c1cccc2nc(C)oc12 returned Lassa entry inh 9.4%, Pf growth 96h inconclusive, Shiga inhibitor -13.4, Marburg entry inh 0.1%, Cycloheximide cs 0.4 and Pf growth 48h 10.2%.
For COc1cccc(Nc2nc(-c3ccccc3)nc3ccccc23)c1 the results were Lassa entry inh inconclusive, Pf growth 96h 7.6%, Shiga inhibitor 3.6, Marburg entry inh inconclusive, Cycloheximide cs -1.9 and Pf growth 48h 0.0%.
For Cc1cccc(/C=N/NC(=O)c2cc(Br)ccc2O)n1 the results were Lassa entry inh inconclusive, Pf growth 96h 11.7µM*, Shiga inhibitor 48.1*, Marburg entry inh inconclusive, Cycloheximide cs 31.7* and Pf growth 48h 30.0%.
For COC(=O)CNc1c(-c2ccccc2)nc2ccc(Br)cn12 the results were Lassa entry inh inconclusive, Pf growth 96h 4.7%, Shiga inhibitor 50.0*, Marburg entry inh 18.5% and Cycloheximide cs 42.0*.
`O=C(Cc1cccs1)Nc1ccc(-c2nnc(-c3ccccc3)o2)cc1` gave Lassa entry inh inconclusive and Marburg entry inh 12.2%.
`COc1ccc(C(=O)c2c3ccccc3[n+]([O-])n2CCC(N)=O)cc1` gave Pf growth 96h 33.1% and Pf growth 48h inconclusive.
`Cc1ccc(C(=O)c2c3ccc(C(F)(F)F)cc3[n+]([O-])n2CCCC(N)=O)cc1` gave Pf growth 96h 1.1% and Pf growth 48h inconclusive.
Cc1cccc(NC(c2cccc(Cl)c2)c2ccc3cccnc3c2O)n1 (configuration not stated) was read as Lassa entry inh 10µM* and Marburg entry inh inconclusive.
Screening O=C(O)c1cccc(S(=O)(=O)N2CCN(C(c3ccccc3)c3ccccc3)CC2)c1 returned Lassa entry inh -9.2%[46.1 µM], Pf growth 96h 13.1µM*, Shiga inhibitor -2.0, Marburg entry inh 13.5%[46.1 µM], Cycloheximide cs 5.7 and Pf growth 48h 10.4µM*.
c1cncc(CSc2ccc(-c3cccs3)nn2)c1 was read as Lassa entry inh 4.9%, Pf growth 96h inconclusive, Shiga inhibitor 44.2*, Marburg entry inh -15.7%[46.1 µM], Cycloheximide cs 26.1* and Pf growth 48h 206.3%.
For O=C(c1ccc(F)cc1)C(CCCCCC(CN1CCOCC1)C(=O)c1ccc(F)cc1)CN1CCOCC1 (configuration not stated) the results were Lassa entry inh inconclusive, Pf growth 96h 9.28µM*, Shiga inhibitor -12.3, Marburg entry inh inconclusive, Cycloheximide cs -1.4 and Pf growth 48h inconclusive.
Screening C=CCNC(=S)N/N=C/c1cn(C)c2ccccc12 returned Lassa entry inh 15.1%, Pf growth 96h inconclusive, Shiga inhibitor 23.7, Marburg entry inh inconclusive, Cycloheximide cs 21.1* and Pf growth 48h 8.28µM*.
Cc1cc(CNC(=O)CC2C(=O)NCCN2Cc2ccc(-c3ccccc3)cc2)nn1C (configuration not stated) was read as Pf growth 96h 9.28µM*, Shiga inhibitor -1.1, Cycloheximide cs 1.5 and Pf growth 48h -12.9%.
`Cc1cc(Br)ccc1NC(=O)CN(C)C(=O)COc1cccc2c1OC(C)(C)C2` gave Lassa entry inh inconclusive, Pf growth 96h -22.1%, Marburg entry inh inconclusive and Pf growth 48h inconclusive.
`COC(=O)C1=C(C)n2nnnc2NC1c1ccc(Cl)cc1` (configuration not stated) gave Lassa entry inh inconclusive, Pf growth 96h -0.2%, Shiga inhibitor -7.6, Marburg entry inh -22.2%, Cycloheximide cs -4.9 and Pf growth 48h inconclusive.
O=C(C1CC(c2ccccc2O)=NO1)N1CCCCC1 (configuration not stated) was read as Lassa entry inh 2.9%, Shiga inhibitor 132.8*, Marburg entry inh 3.0%, Cycloheximide cs 48.2* and Pf growth 48h 188.6%.
For O=C(Nc1cccc(F)c1)Nc1cccc(Cl)c1 the results were Lassa entry inh inconclusive, Pf growth 96h inconclusive, Marburg entry inh inconclusive, Cycloheximide cs 27.6* and Pf growth 48h inconclusive.
Nc1c(C(=O)NCC2CCCO2)c2nc3ccccc3nc2n1Cc1ccco1 (configuration not stated) was read as Lassa entry inh -17.4%[46.1 µM], Pf growth 96h -10.3%, Shiga inhibitor 13.0, Marburg entry inh inconclusive, Cycloheximide cs 1.6 and Pf growth 48h 9.28µM*.
`COc1ccc(CNC(=S)NCc2ccc(OC)cc2)cc1` gave Lassa entry inh -24.6%[46.1 µM], Pf growth 96h 0.0%, Shiga inhibitor -3.1, Marburg entry inh -22.7%[46.1 µM], Cycloheximide cs 1.3 and Pf growth 48h 7.0%.
Screening COc1ccc(Cl)cc1Nc1ncnc2sc(C)c(S(=O)(=O)N3CCC(C)CC3)c12 returned Lassa entry inh 3.1%, Pf growth 96h 1.8%, Shiga inhibitor 23.3, Marburg entry inh 18.3%, Cycloheximide cs -1.9 and Pf growth 48h inconclusive.
`COc1ccc(Cn2cc3c(-c4ccc(F)cc4)nnc-3c3cc(OC)c(OC)cc32)cc1` gave Pf growth 96h 0.147µM*, Shiga inhibitor -6.9, Cycloheximide cs 7.0 and Pf growth 48h 0.147µM*.
Screening Cn1c(=O)[nH]c(=O)c2cc(C(=O)c3cc(F)ccc3O)cnc21 returned Lassa entry inh -8.0%, Pf growth 96h 1.1%, Shiga inhibitor 6.9, Marburg entry inh -2.5%, Cycloheximide cs -3.1 and Pf growth 48h 0.0%.
Screening COc1ccccc1C1CC(c2ccc(NS(C)(=O)=O)cc2)=NN1C(=O)c1ccccc1 (configuration not stated) returned Pf growth 96h inconclusive, Shiga inhibitor 9.4, Cycloheximide cs 8.2 and Pf growth 48h 2.08µM*.
For COc1ccc(S(=O)(=O)n2nc(OC(=O)c3ccccc3)cc2N)cc1 the results were Lassa entry inh -7.1%, Pf growth 96h inconclusive, Shiga inhibitor -10.1, Marburg entry inh -0.4%, Cycloheximide cs 5.1 and Pf growth 48h -7.3%.
Screening CN1CCc2cc3c(c4c2[C@H]1[C@H](O)c1ccccc1-4)OCO3 returned Lassa entry inh -23.2%, Pf growth 96h inconclusive, Shiga inhibitor -12.3, Marburg entry inh -4.6%, Cycloheximide cs -2.3 and Pf growth 48h 1.65µM*.
O=C(NCc1ccccn1)Nc1cc(Cl)ccc1Cl was read as Pf growth 96h inconclusive, Shiga inhibitor 90.2*, Cycloheximide cs 35.7 and Pf growth 48h 7.7%.
`CCN(Cc1ccccc1)C(c1ccccn1)c1nnnn1C(C)(C)CC` (configuration not stated) gave Lassa entry inh 7.6%, Pf growth 96h 23.4%, Shiga inhibitor -13.9, Marburg entry inh inconclusive, Cycloheximide cs -6.0 and Pf growth 48h inconclusive.
`CCOC(=O)C(CC)Sc1nnc2c3cc(C)ccc3n(C)c2n1` (configuration not stated) gave Lassa entry inh inconclusive, Pf growth 96h 30.6%, Shiga inhibitor 44.7, Marburg entry inh -20.6%, Cycloheximide cs 11.7 and Pf growth 48h -1.4%.
